The results in this text go back to the supplement of paper PMC6992640.

Among the test systems are HCI01; HCI03; HCI09; HCI11; HCI13; HCI16; UCD52; WHIM2; WHIM30.
Experiment in all cases: cell viability (% of vehicle); higher = less cytotoxic
Common to all, as to conditions: 10 µM; 72 h

Molecules are shown by their SMILES. ± gives the standard deviation of the averaged measurements.
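Further: PDX cells carrying CMV promoter-driven luciferase, viability read as total photon flux per second by IVIS imaging following D-luciferin, vehicle control 0.1% DMSO.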

On to `CC/C(=C(\c1ccccc1)c1ccc(OCCN(C)C)cc1)c1ccccc1` [Tamoxifen], for which the cell viability in the assay with HCI01 amounted to 39.1 ± 8.5; in the assay with HCI03 it was 139; in the assay with HCI09, 58.5 ± 44; in the assay with HCI11, 120; in the assay on HCI13 (cells of an ER-positive luminal breast cancer xenograft) it was 82.5 ± 42; in the assay with HCI16, 88.8. Besides, the figures for the cell viability in the assay with UCD52, with WHIM2 and in the assay on WHIM30 (cells of a triple-negative basal-like breast cancer xenograft) were 74.5 ± 15, 70.4 ± 0.76 and 123 ± 9.1, respectively.

For `COC(=O)C1=C(C)NC(C)=C(C(=O)OC)C1c1ccccc1[N+](=O)[O-]` [Nifedipine], the cell viability amounted to 82.2 ± 18 in the assay on HCI01 (cells of a triple-negative basal-like breast cancer xenograft); 130 in the assay on HCI03 (cells of an ER-positive luminal breast cancer xenograft); 66.9 ± 6.3 in the assay with HCI09; 71.2 in the assay on HCI11 (cells of an ER-positive luminal breast cancer xenograft); 93.3 ± 14 in the assay on HCI13; 111 in the assay on HCI16 (cells of a triple-negative basal-like breast cancer xenograft). Besides, the cell viability in the assay on UCD52 (cells of a triple-negative basal-like breast cancer xenograft) was determined as 92.25 ± 0.35; in the assay with WHIM2, 92.3 ± 17; in the assay with WHIM30 it was 110.7 ± 0.67.

For the molecule `CC(O)C1C(=O)N2C(C(=O)O)=C(SC3CNC(C(=O)N(C)C)C3)C(C)C12` (stereo unspecified) [Meropenem], the cell viability amounted to 103 ± 7 with HCI01; 106 with HCI03; 87.1 ± 6.1 in the assay with HCI09; 95.1 in the assay with HCI11; 98.6 ± 2.3 in the assay on HCI13; 103 with HCI16. The cell viability with UCD52 worked out at 73.2 ± 6.8; in the assay with WHIM2 it was 83.4 ± 4.6; with WHIM30, 112 ± 5.1.

`O=C(O)Cc1ccccc1Nc1c(Cl)cccc1Cl` [Diclofenac]: the cell viability with HCI01 worked out at 92.9 ± 26; in the assay on HCI03, 123; in the assay with HCI09, 84.8 ± 15; in the assay on HCI11 it was 96.8; in the assay on HCI13 it was 114 ± 31; in the assay with HCI16 it was 127. For the same molecule, the cell viability turned out to be 90.6 ± 16 in the assay on UCD52, 87.4 ± 0.94 in the assay on WHIM2 (cells of a triple-negative basal-like breast cancer xenograft) and 92.1 ± 4.7 in the assay with WHIM30.

Turning to `c1cc(CN2CCCNCCNCCCNCC2)ccc1CN1CCCNCCNCCCNCC1` [Plerixafor (AMD3100)], the cell viability was found to be 99.4 ± 11 in the assay on HCI01; 86.8 in the assay with HCI03; 92.6 ± 9.3 in the assay with HCI09; 84.7 in the assay on HCI11; 85.1 ± 4.1 in the assay with HCI13; 87.9 in the assay on HCI16. The results for the cell viability with UCD52, with WHIM2 and in the assay on WHIM30 were 92.3 ± 9.7, 73 ± 11 and 110 ± 12, respectively.

`COc1cc(Nc2nc3ccccc3nc2NS(=O)(=O)c2ccc(NC(=O)c3ccc(C)c(OC)c3)cc2)cc(OC)c1`: the cell viability with HCI01 was 86.4 ± 4.2; in the assay with HCI03, 102; with HCI09 it was 49.675 ± 0.011; in the assay with HCI11, 86.9; in the assay on HCI13 it was 66.9 ± 17; with HCI16, 94.9. Moreover, the cell viability in the assay on UCD52 was found to be 84.5 ± 8.2; in the assay on WHIM2 it was 54.3 ± 12; in the assay on WHIM30 it was 88.5 ± 24.

With `CCCN(CCC)CCc1cccc2c1CC(=O)N2.Cl` [Ropinirole HCl], the cell viability worked out at 61.7 ± 39 in the assay on HCI01; 93.8 in the assay with HCI03; 87.9 ± 2.6 in the assay with HCI09; 86.3 with HCI11; 95.9 ± 8.2 in the assay on HCI13; 102 in the assay with HCI16. In addition, the cell viability with UCD52 worked out at 78.9 ± 7.1; with WHIM2, 91.6 ± 38; in the assay on WHIM30 it was 126 ± 12.

As to `Clc1ccc2nsnc2c1NC1=NCCN1` [Tizanidine], the cell viability was found to be 97.7 ± 3.7 with HCI01; 94.6 with HCI03; 149 ± 74 with HCI09; 110 with HCI11; 109 ± 26 in the assay with HCI13; 110 in the assay with HCI16. Further, the cell viability stood at 101 ± 7.1 in the assay with UCD52, 82.1 ± 22 in the assay on WHIM2 and 91.9 ± 20 with WHIM30.

With `CC1CC(OC(=O)C(O)c2ccccc2)CC(C)(C)C1` (stereo unspecified) [Cyclandelate], the cell viability was determined as 110 ± 9.8 in the assay on HCI01; 122 in the assay with HCI03; 87.6 ± 4.9 in the assay on HCI09 (cells of a triple-negative luminal androgen receptor type breast cancer xenograft); 89.1 with HCI11; 73.5 ± 14 in the assay with HCI13; 113 in the assay with HCI16. Further, the cell viability with UCD52 turned out to be 80.8 ± 14; in the assay with WHIM2 it was 93.3 ± 10; in the assay with WHIM30, 95.91 ± 0.5.
